Test results: the supplement of paper PMC7184167
Structures can show the parent of a compound that is named as a salt.

The compounds below were run on replication-induced senescent mouse newborn dermal fibroblasts (NBF) (assay: relative cell viability of senescent cells (fraction); higher = less killing of senescent cells). Settings: 1 µM; 3 days.
Procedure: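 Replication-induced senescent newborn mouse skin fibroblasts (NBFs) in 24-well plates were treated with a Selleck FDA-approved drug library at 1 µM for 3 days.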

| SMILES | relative cell viability |
| --- | --- |
| Cc1cnc(C(=O)NCCc2ccc(S(=O)(=O)NC(=O)NC3CCCCC3)cc2)cn1 [Glipizide] | 0.23 |
| COc1ccccc1OCC(O)CN1CCN(CC(=O)Nc2c(C)cccc2C)CC1 (stereo unspecified) [Ranolazine 2HCl] | 0.773 |
| C[C@H]1C[C@H]2[C@@H]3CCC4=CC(=O)C=C[C@]4(C)[C@@]3(F)[C@@H](O)C[C@]2(C)[C@@]1(O)C(=O)CO [Betamethasone] | 0.229 |
| O=S(=O)(O)CCSSCCS(=O)(=O)O [Dimesna] | 0.736 |
| c1ccc(-c2ccc(C(c3ccccc3)n3ccnc3)cc2)cc1 (stereo unspecified) [Bifonazole] | 0.877 |
| COC(=O)C1=C(C)NC(C)=C(C(=O)OCC(C)C)C1c1ccccc1[N+](=O)[O-] (stereo unspecified) [Nisoldipine] | 1.12 |
| Cn1c(=O)c2[nH]cnc2n(C)c1=O [Aminophylline] | 0.98 |
| CC(C)(C)NC(=O)[C@H]1CC[C@H]2[C@@H]3CC[C@H]4NC(=O)C=C[C@]4(C)[C@H]3CC[C@]12C [Finasteride] | 0.942 |
| CCCC(CCC)C(=O)O [Valproic acid sodium salt (Sodium valproate)] | 1.11 |
| O=C(O)c1cccnc1 [Nicotinic Acid] | 0.937 |
| C[C@H](NCc1ccc(OCc2cccc(F)c2)cc1)C(N)=O [Safinamide Mesylate] | 0.955 |
| C[C@@H]1[C@H](O)[C@@H](C)/C=C/C=C/C=C/C=C/C=C/C=C/C=C/[C@H](O[C@@H]2O[C@H](C)[C@@H](O)[C@H](N)[C@@H]2O)C[C@@H]2O[C@](O)(C[C@@H](O)C[C@@H](O)[C@H](O)CC[C@@H](O)C[C@@H](O)CC(=O)O[C@H]1C)C[C@H](O)[C@H]2C(=O)O [Amphotericin B] | 0.766 |
| CCCc1nc(C(C)(C)O)c(C(=O)OCc2oc(=O)oc2C)n1Cc1ccc(-c2ccccc2-c2nnn[nH]2)cc1 [Olmesartan Medoxomil] | 0.252 |
| COc1cc2nc(N(C)CCCNC(=O)C3CCCO3)nc(N)c2cc1OC (stereo unspecified) [Alfuzosin HCl] | 0.96 |
| CO[C@H]1C[C@@H]2CC[C@@H](C)[C@@](O)(O2)C(=O)C(=O)N2CCCC[C@H]2C(=O)O[C@H]([C@H](C)C[C@@H]2CC[C@@H](OC(=O)C(C)(CO)CO)[C@H](OC)C2)CC(=O)[C@H](C)/C=C(\C)[C@@H](O)[C@@H](OC)C(=O)[C@H](C)C[C@H](C)/C=C/C=C/C=C/1C | 0.603 |
| COc1c(N2C[C@@H]3CCCN[C@@H]3C2)c(F)cc2c(=O)c(C(=O)O)cn(C3CC3)c12 [Moxifloxacin HCl] | 1.03 |
| CCOc1cc(CC(=O)N[C@@H](CC(C)C)c2ccccc2N2CCCCC2)ccc1C(=O)O [Repaglinide] | 0.978 |
| CN(Cc1cnc2nc(N)nc(N)c2n1)c1ccc(C(=O)N[C@@H](CCC(=O)O)C(=O)O)cc1 [Methotrexate] | 0.692 |
| NS(=O)(=O)c1cc2c(cc1Cl)NCNS2(=O)=O [Hydrochlorothiazide] | 1.07 |
| Cc1nc(Nc2ncc(C(=O)Nc3c(C)cccc3Cl)s2)cc(N2CCN(CCO)CC2)n1 [Dasatinib] | 1.39 |
| CC(C)[C@H](O)C(=O)N[C@@H](C)C(=O)N[C@@H]1C(=O)N(C)CCc2ccccc21 | 0.981 |
| CCC[S+]([O-])c1ccc2[nH]c(NC(=O)OC)nc2c1 (stereo unspecified) [Albendazole Oxide] | 0.993 |
| Cc1cn([C@@H]2C[C@@H](O)[C@H](CO)O2)c(=O)[nH]c1=O [Telbivudine] | 1 |
| CN(C)CCc1c[nH]c2ccc(C[C@H]3COC(=O)N3)cc12 [Zolmitriptan] | 0.999 |
| CCCc1nn(C)c2c(=O)[nH]c(-c3cc(S(=O)(=O)N4CCN(C)CC4)ccc3OCC)nc12 [Sildenafil Citrate] | 0.891 |
| Cc1cnc(NC(=O)C2=C(O)c3ccccc3S(=O)(=O)N2C)s1 [Meloxicam] | 1.17 |
